Measured values: PubChem BioAssay (NCI)
The panel holds about 83,000 compounds, 20% with a hit somewhere; the sample as a whole holds those more often.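 48-hour exposure, single concentration, 96-well plates; percent growth endpoint where 0 means no net growth. Active: below 10.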 Active and inactive are the calls of the source.

Tests used:
Assay in all cases: NCI-60 one-dose screen, 48 h (100 = growth as untreated, 0 = no growth, -100 = all killed)
SR leukemia = conditions: 10 µM
OVCAR-8 ovarian = conditions: 10 µM
OVCAR-5 ovarian = conditions: 10 µM
OVCAR-4 ovarian = conditions: 10 µM
OVCAR-3 ovarian = conditions: 10 µM
NCI/ADR-RES ovarian = conditions: 10 µM
T-47D breast = conditions: 10 µM
BT-549 breast = conditions: 10 µM
MDA-MB-435 melanoma = conditions: 10 µM
SW-620 colon = conditions: 10 µM
MCF7 breast = conditions: 10 µM unless noted
HCT-116 colon = conditions: 10 µM
HCC-2998 colon = conditions: 10 µM
KM12 colon = conditions: 10 µM
RPMI-8226 leukemia = conditions: 10 µM
SK-OV-3 ovarian = conditions: 10 µM
IGROV1 ovarian = conditions: 10 µM
HS 578T breast = conditions: 10 µM

Measured: growth

O=C1C=C(O)C(=O)C=C1O
inactive: SR leukemia 98.2% | OVCAR-8 ovarian 103% | OVCAR-5 ovarian 108% | OVCAR-4 ovarian 118% | OVCAR-3 ovarian 107% | NCI/ADR-RES ovarian 101% | T-47D breast 93.9% | BT-549 breast 103% | MDA-MB-435 melanoma 109% | SW-620 colon 104% | MCF7 breast 96.5% | HCT-116 colon 105% | HCC-2998 colon 111% | KM12 colon 107%

O=c1cc(-c2ccccc2)[nH]c(=S)[nH]1
inactive: RPMI-8226 leukemia 89.6% | OVCAR-8 ovarian 111% | OVCAR-5 ovarian 98.4% | OVCAR-4 ovarian 110% | SK-OV-3 ovarian 113% | IGROV1 ovarian 104% | OVCAR-3 ovarian 106% | HS 578T breast 103% | NCI/ADR-RES ovarian 101% | T-47D breast 107% | BT-549 breast 97.5% | MDA-MB-435 melanoma 104% | SW-620 colon 104% | MCF7 breast 95.3% | HCT-116 colon 101% | HCC-2998 colon 104% | KM12 colon 96.7%

CCOC(=O)c1ccc(Nc2sc(C(=O)c3cccc([N+](=O)[O-])c3)c(N)c2C#N)cc1
inactive: OVCAR-8 ovarian 35.7% | OVCAR-5 ovarian 38.1% | OVCAR-4 ovarian 33.1% | SK-OV-3 ovarian 27.6% | HS 578T breast 15.5% | NCI/ADR-RES ovarian 26.8% | T-47D breast 48% | BT-549 breast 52.9% | HCC-2998 colon 45.8% | KM12 colon 17.5%
active: RPMI-8226 leukemia -3.9% | IGROV1 ovarian -6.69% | OVCAR-3 ovarian -44.8% | MDA-MB-435 melanoma -2.02% | SW-620 colon 5.69% | MCF7 breast 7.42% | HCT-116 colon 0.851%

COc1cc2cc(OC(C)=O)c3cc4c(cc3c2c(OC)c1OC)OCO4
inactive: RPMI-8226 leukemia 97.4% | OVCAR-8 ovarian 102% | OVCAR-5 ovarian 92.3% | OVCAR-4 ovarian 111% | SK-OV-3 ovarian 103% | IGROV1 ovarian 107% | OVCAR-3 ovarian 101% | HS 578T breast 91.4% | NCI/ADR-RES ovarian 95.7% | T-47D breast 106% | BT-549 breast 104% | MDA-MB-435 melanoma 102% | SW-620 colon 96.9% | MCF7 breast 93.6% | HCT-116 colon 104% | HCC-2998 colon 107% | KM12 colon 99.8%

CC(=O)Nc1ccc(NC(C)=O)c2c1C(=O)c1ccccc1C2=O
inactive: SR leukemia 78.9% | OVCAR-8 ovarian 92.8% | OVCAR-5 ovarian 88.4% | SK-OV-3 ovarian 88.5% | IGROV1 ovarian 67% | OVCAR-3 ovarian 104% | HS 578T breast 102% | NCI/ADR-RES ovarian 95.4% | T-47D breast 81.2% | BT-549 breast 36.4% | MDA-MB-435 melanoma 107% | SW-620 colon 91% | MCF7 breast 87.3% | HCC-2998 colon 105% | KM12 colon 94.5%

COc1cc(CCN=Cc2ccccc2O)c([N+](=O)[O-])cc1OC
inactive: RPMI-8226 leukemia 105% | OVCAR-8 ovarian 107% | OVCAR-5 ovarian 101% | OVCAR-4 ovarian 120% | SK-OV-3 ovarian 108% | IGROV1 ovarian 96.5% | OVCAR-3 ovarian 101% | HS 578T breast 114% | NCI/ADR-RES ovarian 103% | T-47D breast 97.9% | BT-549 breast 91.2% | MDA-MB-435 melanoma 110% | SW-620 colon 104% | MCF7 breast 104% | HCT-116 colon 95% | HCC-2998 colon 101% | KM12 colon 107%

COc1cc2nc3cc([N+](=O)[O-])ccc3c(Cl)c2cc1OC
inactive: SR leukemia 91.7% | OVCAR-8 ovarian 88.2% | OVCAR-5 ovarian 86.3% | IGROV1 ovarian 89.7% | OVCAR-3 ovarian 123% | HS 578T breast 112% | NCI/ADR-RES ovarian 103% | T-47D breast 83.2% | BT-549 breast 51.3% | MDA-MB-435 melanoma 93.2% | SW-620 colon 104% | MCF7 breast 83% | HCT-116 colon 95.7% | HCC-2998 colon 106% | KM12 colon 110%

S=C1NCc2cncnc2N1
inactive: RPMI-8226 leukemia 102% | OVCAR-8 ovarian 104% | OVCAR-5 ovarian 97.8% | OVCAR-4 ovarian 105% | SK-OV-3 ovarian 102% | IGROV1 ovarian 111% | OVCAR-3 ovarian 112% | HS 578T breast 105% | NCI/ADR-RES ovarian 106% | T-47D breast 105% | BT-549 breast 100% | MDA-MB-435 melanoma 101% | SW-620 colon 109% | MCF7 breast 93.4% | HCT-116 colon 99.1% | HCC-2998 colon 106%

CC(=O)NC(N)=S
inactive: RPMI-8226 leukemia 103% | OVCAR-8 ovarian 104% | OVCAR-5 ovarian 116% | OVCAR-4 ovarian 111% | SK-OV-3 ovarian 118% | IGROV1 ovarian 121% | OVCAR-3 ovarian 119% | HS 578T breast 115% | NCI/ADR-RES ovarian 110% | T-47D breast 124% | BT-549 breast 117% | MDA-MB-435 melanoma 117% | SW-620 colon 101% | MCF7 breast 86.5% | HCT-116 colon 111% | HCC-2998 colon 100% | KM12 colon 107%

CCOc1ccccc1/C=N/Nc1nc2ccccc2o1
inactive: RPMI-8226 leukemia 105% | OVCAR-8 ovarian 108% | OVCAR-5 ovarian 97.3% | OVCAR-4 ovarian 41.9% | SK-OV-3 ovarian 94.2% | IGROV1 ovarian 116% | OVCAR-3 ovarian 122% | HS 578T breast 101% | NCI/ADR-RES ovarian 97.6% | T-47D breast 23.4% | BT-549 breast 98.3% | MDA-MB-435 melanoma 113% | SW-620 colon 102% | HCT-116 colon 102% | HCC-2998 colon 62.2% | KM12 colon 86.4%
active: MCF7 breast 7.97%

O=C(O)COCC(=O)O
inactive: SR leukemia 95.3% | OVCAR-8 ovarian 98.2% | OVCAR-5 ovarian 107% | OVCAR-4 ovarian 88.6% | IGROV1 ovarian 105% | OVCAR-3 ovarian 103% | NCI/ADR-RES ovarian 106% | T-47D breast 129% | BT-549 breast 122% | MDA-MB-435 melanoma 109% | SW-620 colon 102% | MCF7 breast 100% | HCT-116 colon 108% | HCC-2998 colon 114% | KM12 colon 96.4%

O=C(NC1CCCCC1)OCc1c(COC(=O)NC2CCCCC2)c(-c2ccc(Cl)c(Cl)c2)n2c1CCC2
active: IGROV1 ovarian -42.4%
inactive: RPMI-8226 leukemia 40% | OVCAR-8 ovarian 35% | OVCAR-5 ovarian 19% | OVCAR-4 ovarian 11.5% | SK-OV-3 ovarian 12.4% | OVCAR-3 ovarian 31.2% | HS 578T breast 39.7% | NCI/ADR-RES ovarian 25.2% | T-47D breast 20.8% | BT-549 breast 53.7% | MDA-MB-435 melanoma 56.3% | SW-620 colon 32.6% | MCF7 breast 27.4% | HCT-116 colon 15.5% | HCC-2998 colon 30.5% | KM12 colon 56.3%

NC(=O)NC(=O)c1ccc(Cl)cc1
inactive: SR leukemia 88.9% | OVCAR-8 ovarian 106% | OVCAR-5 ovarian 113% | SK-OV-3 ovarian 103% | IGROV1 ovarian 92.6% | OVCAR-3 ovarian 125% | HS 578T breast 97.9% | NCI/ADR-RES ovarian 107% | T-47D breast 96.9% | BT-549 breast 99.4% | MDA-MB-435 melanoma 102% | SW-620 colon 102% | MCF7 breast 95.4% | HCT-116 colon 87.9% | HCC-2998 colon 111% | KM12 colon 110%

CCOC(=O)C(=O)C=P(c1ccccc1)(c1ccccc1)c1ccccc1
inactive: RPMI-8226 leukemia 102% | OVCAR-8 ovarian 107% | OVCAR-5 ovarian 101% | OVCAR-4 ovarian 111% | SK-OV-3 ovarian 109% | IGROV1 ovarian 102% | OVCAR-3 ovarian 103% | HS 578T breast 105% | NCI/ADR-RES ovarian 103% | T-47D breast 97.7% | BT-549 breast 102% | MDA-MB-435 melanoma 113% | SW-620 colon 114% | MCF7 breast 97.5% | HCT-116 colon 100% | HCC-2998 colon 107% | KM12 colon 99.6%

CCOC(=O)c1ccc(NC(=S)P(=O)(c2ccccc2)c2ccccc2)cc1
inactive: RPMI-8226 leukemia 64.4% | OVCAR-8 ovarian 107% | OVCAR-5 ovarian 105% | OVCAR-4 ovarian 99.6% | SK-OV-3 ovarian 107% | IGROV1 ovarian 110% | OVCAR-3 ovarian 92.2% | HS 578T breast 96.4% | NCI/ADR-RES ovarian 101% | T-47D breast 109% | BT-549 breast 101% | MDA-MB-435 melanoma 91.1% | SW-620 colon 102% | MCF7 breast 100% | HCT-116 colon 91.7% | HCC-2998 colon 108% | KM12 colon 96.2%

O=C1OC(c2ccc(F)cc2)CC1CN1CCOCC1 (configuration not stated)
inactive: RPMI-8226 leukemia 75.6% | OVCAR-8 ovarian 99.5% | OVCAR-5 ovarian 112% | OVCAR-4 ovarian 101% | SK-OV-3 ovarian 107% | IGROV1 ovarian 104% | OVCAR-3 ovarian 101% | HS 578T breast 113% | NCI/ADR-RES ovarian 101% | T-47D breast 93.6% | BT-549 breast 95.5% | MDA-MB-435 melanoma 109% | SW-620 colon 102% | MCF7 breast 97.6% | HCT-116 colon 92.5% | HCC-2998 colon 98.8% | KM12 colon 102%

COC(=O)c1cccc(Br)c1
inactive: RPMI-8226 leukemia 106% | OVCAR-8 ovarian 112% | OVCAR-5 ovarian 88.8% | OVCAR-4 ovarian 112% | SK-OV-3 ovarian 118% | IGROV1 ovarian 116% | OVCAR-3 ovarian 121% | HS 578T breast 117% | NCI/ADR-RES ovarian 106% | T-47D breast 111% | BT-549 breast 107% | MDA-MB-435 melanoma 94% | SW-620 colon 114% | MCF7 breast 116% | HCT-116 colon 97.8% | HCC-2998 colon 107% | KM12 colon 112%

COc1ccccc1NC(=O)c1cc2cc(Br)ccc2cc1O
active: RPMI-8226 leukemia -29.6% | OVCAR-8 ovarian 9.55% | SK-OV-3 ovarian 1.19% | IGROV1 ovarian -46% | OVCAR-3 ovarian 4.13% | HS 578T breast 6.12% | NCI/ADR-RES ovarian 5.05% | T-47D breast 9.84% | MCF7 breast -2.37% | HCT-116 colon 3.77% | KM12 colon 9.92%
inactive: OVCAR-5 ovarian 104% | OVCAR-4 ovarian 18.7% | BT-549 breast 18.8% | MDA-MB-435 melanoma 10.2% | SW-620 colon 10.9% | HCC-2998 colon 20.1%

O=C(CC(=O)c1ccccc1O)c1ccccc1
inactive: RPMI-8226 leukemia 87.6% | OVCAR-8 ovarian 73% | OVCAR-5 ovarian 101% | OVCAR-4 ovarian 90.6% | SK-OV-3 ovarian 98.9% | IGROV1 ovarian 98.3% | OVCAR-3 ovarian 90.9% | HS 578T breast 106% | NCI/ADR-RES ovarian 64.4% | T-47D breast 79.7% | BT-549 breast 77.5% | MDA-MB-435 melanoma 102% | SW-620 colon 86.4% | MCF7 breast 76.4% | HCT-116 colon 76.6% | HCC-2998 colon 107% | KM12 colon 92.8%
